In PubChem BioAssay AID1159580 (chemical genetic matrix, 2015):
Among all 5,500 compounds or so, about 2,000 (36%) were called active. Not shown: some 18% with an inconclusive outcome. Cut-off read from the data, not from the text of the source: active = normalized growth mostly below about 0.91 (no sharp cut-off); inconclusive = no clear call, values can overlap the other calls; inactive = mostly above about 0.92. Some of the results follow.

Assay: chemical genetic growth profiling, strain panel (AID 1159580);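 note: tested at 20 µM; growth read once vehicle control cultures reached saturation at 30 °C; 1 = growth at the plate median or of vehicle wells; lower values mean less growth of the strain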
Conditions: growth OD

Measured: normalized growth

CN1CCC[C@@H]1CCO[C@](C)(c1ccccc1)c1ccc(Cl)cc1
active: S. cerevisiae deletion strains, locus YLR039C, strain RIC1, stronger effect = lower value 1.41 [resistant] | S. cerevisiae deletion strains, locus YLR262C, strain YPT6, stronger effect = lower value 1.46 [resistant] | S. cerevisiae deletion strains, locus YLR342W, strain FKS1, stronger effect = lower value 0.893 | S. cerevisiae deletion strains, locus YLR418C, strain cdc73, stronger effect = lower value 0.682 | S. cerevisiae deletion strains, locus YNL071W, strain lat1, stronger effect = lower value 0.888 | S. cerevisiae deletion strains, locus YNL209W, strain ssb2, stronger effect = lower value 0.877 | S. cerevisiae deletion strains, locus YNL248C, strain rpa49, stronger effect = lower value 0.836 | S. cerevisiae deletion strains, locus YOL006C, strain TOP1, stronger effect = lower value 0.417 | S. cerevisiae deletion strains, locus YOR270C, strain vph1, stronger effect = lower value 0.616
inactive: S. cerevisiae deletion strains, locus YJR075W, strain HOC1, stronger effect = lower value 0.92 | S. cerevisiae deletion strains, locus YKL009W, strain mrt4, stronger effect = lower value 0.977 | S. cerevisiae deletion strains, locus YKL068W, stronger effect = lower value 0.992 | S. cerevisiae deletion strains, locus YKL085W, strain MDH1 (second series), stronger effect = lower value 0.995 | S. cerevisiae deletion strains, locus YKL085W, strain MDH1, stronger effect = lower value 0.995 | S. cerevisiae deletion strains, locus YKL160W, strain elf1, stronger effect = lower value 0.977 | S. cerevisiae deletion strains, locus YKL190W, strain CNB1, stronger effect = lower value 0.977 | S. cerevisiae deletion strains, locus YKR001C, strain vps1, stronger effect = lower value 1.02 | S. cerevisiae deletion strains, locus YKR026C, strain gcn3, stronger effect = lower value 1.02 | S. cerevisiae deletion strains, locus YKR091W, strain srl3, stronger effect = lower value 1 | S. cerevisiae deletion strains, locus YLL001W, strain dnm1, stronger effect = lower value 0.946 | S. cerevisiae deletion strains, locus YLL026W, stronger effect = lower value 0.988 | S. cerevisiae deletion strains, locus YLL041C, strain sdh2, stronger effect = lower value 0.992 | S. cerevisiae deletion strains, locus YLR027C, strain aat2, stronger effect = lower value 0.98 | S. cerevisiae deletion strains, locus YLR058C, strain SHM2, stronger effect = lower value 0.994 | S. cerevisiae deletion strains, locus YLR102C, strain apc9, stronger effect = lower value 0.997 | S. cerevisiae deletion strains, locus YLR113W, strain HOG1, stronger effect = lower value 0.969 | S. cerevisiae deletion strains, locus YLR221C, strain rsa3, stronger effect = lower value 0.932 | S. cerevisiae deletion strains, locus YLR258W, strain gsy2, stronger effect = lower value 0.977 | S. cerevisiae deletion strains, locus YLR262C, strain YPT6 (second series), stronger effect = lower value 1.07 | S. cerevisiae deletion strains, locus YLR268W, strain sec22, stronger effect = lower value 0.929 | S. cerevisiae deletion strains, locus YLR320W, strain mms22, stronger effect = lower value 0.878 | S. cerevisiae deletion strains, locus YLR330W, strain CHS5, stronger effect = lower value 1.02 | S. cerevisiae deletion strains, locus YLR342W, strain FKS1 (second series), stronger effect = lower value 0.834 | S. cerevisiae deletion strains, locus YLR357W, strain rsc2, stronger effect = lower value 1.01 | S. cerevisiae deletion strains, locus YLR370C, strain arc18, stronger effect = lower value 0.966 | S. cerevisiae deletion strains, locus YLR371W, strain rom2, stronger effect = lower value 0.994 | S. cerevisiae deletion strains, locus YLR384C, strain iki3, stronger effect = lower value 1.01 | S. cerevisiae deletion strains, locus YML016C, strain PPZ1, stronger effect = lower value 1.02 | S. cerevisiae deletion strains, locus YML032C, strain rad52, stronger effect = lower value 0.98 | S. cerevisiae deletion strains, locus YML120C, strain ndi1, stronger effect = lower value 1 | S. cerevisiae deletion strains, locus YML124C, strain tub3, stronger effect = lower value 0.994 | S. cerevisiae deletion strains, locus YMR058W, strain fet3, stronger effect = lower value 0.953 | S. cerevisiae deletion strains, locus YMR078C, strain ctf18, stronger effect = lower value 0.993 | S. cerevisiae deletion strains, locus YMR125W, strain sto1, stronger effect = lower value 0.96 | S. cerevisiae deletion strains, locus YMR129W, stronger effect = lower value 0.99 | S. cerevisiae deletion strains, locus YMR205C, strain PFK2, stronger effect = lower value 0.955 | S. cerevisiae deletion strains, locus YMR223W, strain ubp8, stronger effect = lower value 0.964 | S. cerevisiae deletion strains, locus YMR231W, strain pep5, stronger effect = lower value 1.01 | S. cerevisiae deletion strains, locus YMR263W, strain SAP30, stronger effect = lower value 0.976 | S. cerevisiae deletion strains, locus YMR307W, strain GAS1, stronger effect = lower value 0.92 | S. cerevisiae deletion strains, locus YNL067W, strain RPL9B, stronger effect = lower value 0.971 | S. cerevisiae deletion strains, locus YNL128W, strain TEP1, stronger effect = lower value 0.898 | S. cerevisiae deletion strains, locus YNL153C, strain GIM3, stronger effect = lower value 1 | S. cerevisiae deletion strains, locus YNL183C, strain NPR1, stronger effect = lower value 0.918 | S. cerevisiae deletion strains, locus YNL233W, strain BNI4, stronger effect = lower value 0.978 | S. cerevisiae deletion strains, locus YNL250W, strain rad50, stronger effect = lower value 0.986 | S. cerevisiae deletion strains, locus YNL271C, strain bni1, stronger effect = lower value 0.986 | S. cerevisiae deletion strains, locus YNL298W, strain CLA4, stronger effect = lower value 0.988 | S. cerevisiae deletion strains, locus YNL307C, strain MCK1, stronger effect = lower value 0.96 | S. cerevisiae deletion strains, locus YNL322C, strain KRE1 (second series), stronger effect = lower value 1.02 | S. cerevisiae deletion strains, locus YNL322C, strain KRE1, stronger effect = lower value 1.01 | S. cerevisiae deletion strains, locus YNR049C, strain mso1, stronger effect = lower value 1.01 | S. cerevisiae deletion strains, locus YNR052C, strain pop2, stronger effect = lower value 0.971 | S. cerevisiae deletion strains, locus YOL012C, strain htz1 0.791 | S. cerevisiae deletion strains, locus YOL147C, strain pex11, stronger effect = lower value 0.999 | S. cerevisiae deletion strains, locus YOR001W, strain rrp6, stronger effect = lower value 0.951 | S. cerevisiae deletion strains, locus YOR061W, strain CKA2, stronger effect = lower value 1.01 | S. cerevisiae deletion strains, locus YOR069W, strain VPS5, stronger effect = lower value 1 | S. cerevisiae deletion strains, locus YOR070C, strain gyp1, stronger effect = lower value 0.974 | S. cerevisiae deletion strains, locus YOR080W, strain dia2, stronger effect = lower value 0.994 | S. cerevisiae deletion strains, locus YOR083W, strain WHI5, stronger effect = lower value 0.93 | S. cerevisiae deletion strains, locus YOR106W, strain vam3, stronger effect = lower value 0.914 | S. cerevisiae deletion strains, locus YOR136W, strain idh2, stronger effect = lower value 0.991 | S. cerevisiae deletion strains, locus YOR144C, strain elg1, stronger effect = lower value 1 | S. cerevisiae deletion strains, locus YOR184W, strain ser1, stronger effect = lower value 0.999 | S. cerevisiae deletion strains, locus YOR231W, strain MKK1, stronger effect = lower value 0.991 | S. cerevisiae deletion strains, locus YOR265W, strain rbl2, stronger effect = lower value 0.998 | S. cerevisiae deletion strains, locus YOR290C, strain snf2, stronger effect = lower value 0.957 | S. cerevisiae deletion strains, locus YOR316C, strain cot1, stronger effect = lower value 0.993 | S. cerevisiae deletion strains, locus YPL051W, strain arl3, stronger effect = lower value 0.94 | S. cerevisiae deletion strains, locus YPL055C, strain LGE1, stronger effect = lower value 0.782 | S. cerevisiae deletion strains, locus YPL078C, strain atp4, stronger effect = lower value 0.916 | S. cerevisiae deletion strains, locus YPL106C, strain sse1, stronger effect = lower value 1.02 | S. cerevisiae deletion strains, locus YPL240C, strain hsp82, stronger effect = lower value 0.992 | S. cerevisiae deletion strains, locus YPL241C, strain CIN2, stronger effect = lower value 0.999 | S. cerevisiae deletion strains, locus YPL256C, strain CLN2, stronger effect = lower value 0.979 | S. cerevisiae deletion strains, locus YPR119W, strain clb2, stronger effect = lower value 0.998 | S. cerevisiae deletion strains, locus YPR141C, strain kar3, stronger effect = lower value 0.997 | S. cerevisiae deletion strains, locus YPR163C, strain tif3, stronger effect = lower value 0.975 | S. cerevisiae deletion strains, locus YPR167C, strain met16, stronger effect = lower value 0.991 | S. cerevisiae deletion strains, strain wtn01, stronger effect = lower value 0.959 | S. cerevisiae strains, strain wild type, stronger effect = lower value 0.99
